# Source: PubChem BioAssay (NCATS)
# Where “and” joins values, the source holds several entries; their conditions need not be identical. Identical values can stand only once. Results filed as inconclusive are left out. Entries that show only a call come without a potency. Calls of active or inactive are those of the source. Unless noted, calls follow the shape of the dose curve; as a rule, active = well fitted curve in the direction sought with a large enough effect; inconclusive = small, poorly fitted or top-dose-only effect, or another doubt; inactive = no such curve, though single readings can be large; an effect the other way counts as inactive or inconclusive.
# Assays:
# [1] = biological target: Peroxisome proliferator-activated receptor alpha (Homo sapiens) (UniProt Q07869); experiment: qHTS assay for small molecule agonists of the peroxisome proliferator-activated receptor alpha (PPARalpha) signaling pathway (AID 651778); conditions: PathHunter PPARalpha complementation, chemiluminescence, 6 h; max response: stronger effect = higher value
# Peroxisome proliferator-activated receptor alpha (Homo sapiens), sequence (Q07869 whole entry, looked up): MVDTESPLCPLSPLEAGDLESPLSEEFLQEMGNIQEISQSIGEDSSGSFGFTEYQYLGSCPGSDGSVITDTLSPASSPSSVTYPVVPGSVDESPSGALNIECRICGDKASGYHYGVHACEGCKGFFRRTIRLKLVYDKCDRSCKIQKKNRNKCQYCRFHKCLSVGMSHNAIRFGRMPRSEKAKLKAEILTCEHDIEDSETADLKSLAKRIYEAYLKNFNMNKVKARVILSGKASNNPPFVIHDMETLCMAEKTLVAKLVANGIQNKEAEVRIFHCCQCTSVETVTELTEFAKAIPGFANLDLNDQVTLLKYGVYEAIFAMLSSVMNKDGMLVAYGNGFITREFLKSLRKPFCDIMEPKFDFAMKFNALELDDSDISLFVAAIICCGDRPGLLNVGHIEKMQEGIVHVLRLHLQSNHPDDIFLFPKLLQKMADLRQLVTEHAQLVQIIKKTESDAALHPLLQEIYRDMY
# Outline: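 Chemiluminescence from complemented enzyme reported PPARalpha activation in cells after 6 hr of compound treatment at 37 C. The detection reagent was incubated for 60 min at room temperature, and compounds were scored as agonists.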
# [2] = biological target: Nuclear receptor ROR-gamma (Homo sapiens) (UniProt P51449); experiment: qHTS assay for small molecule antagonists of the retinoid-related orphan receptor gamma (ROR-gamma) signaling pathway (AID 651802); conditions: ROR-gamma antagonist cell reporter assay; series mostly up to 92.2 µM; also: nearly all actives have a fitted effect of over 60% in size; also: potency is read from the fitted curve at half-maximal effect
# Nuclear receptor ROR-gamma (Homo sapiens), sequence (P51449 whole entry, looked up): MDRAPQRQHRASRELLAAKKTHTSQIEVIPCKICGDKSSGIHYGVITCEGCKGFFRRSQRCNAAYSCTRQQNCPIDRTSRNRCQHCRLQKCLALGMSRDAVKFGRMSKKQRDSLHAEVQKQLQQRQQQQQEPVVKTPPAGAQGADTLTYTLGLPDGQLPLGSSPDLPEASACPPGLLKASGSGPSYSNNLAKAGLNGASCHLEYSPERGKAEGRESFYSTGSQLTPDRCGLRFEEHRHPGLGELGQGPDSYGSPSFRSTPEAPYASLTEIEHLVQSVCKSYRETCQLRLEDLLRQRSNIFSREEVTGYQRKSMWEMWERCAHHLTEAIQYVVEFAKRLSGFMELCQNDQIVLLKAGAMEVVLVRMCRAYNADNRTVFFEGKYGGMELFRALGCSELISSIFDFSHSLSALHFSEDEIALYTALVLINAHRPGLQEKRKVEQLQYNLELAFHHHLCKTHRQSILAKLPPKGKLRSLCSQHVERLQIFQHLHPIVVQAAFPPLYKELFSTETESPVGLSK
# Outline: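 CHO cells with TET-inducible ROR-gamma and RORE-luciferase reporter, dosed then doxycycline-induced. After 16 h at 37C, One-Glo luminescence read; decreased signal indicates antagonism.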
# [3] = qHTS for compounds that reverse cellular toxicity of Amyloid beta (A-beta) peptide in yeast: LOPAC Validation Assay (AID 720559); conditions: yeast expressing A-beta; series mostly up to 46.1 µM
# Outline: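 Yeast expressing toxic A-beta grown with pinned compounds at 30 C for 48 hr. Growth measured as absorbance at 600 nm; data normalized to DMSO and to an equimolar FeCl3/clioquinol mixture as positive control.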
# [4] = qHTS for Activators of Parkin Expression: LOPAC Validation Assay (NLuc Reporter) (AID 720572); conditions: Parkin promoter NanoLuc reporter cells, luminescence, percent of positive control, DMSO as zero; series mostly up to 46.1 µM
# Outline: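 Parkin promoter-driven FLuc/NLuc neuronal reporter cells; 24 h plating, 7-pt dose response, 24 h at 37 C/5% CO2; FLuc then NanoLuc reagent, 10 min each, luminescence; DMSO/positive control normalized.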
# [5] = qHTS for Activators of Parkin Expression: LOPAC Validation Assay (FLuc Reporter) (AID 720573); conditions: Cell line, PRKN promoter firefly luciferase reporter; series mostly up to 46.1 µM
# Outline: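 Neuronal cell line stably expressing FLuc/NLuc coincidence reporter under the Parkin promoter, 1,500 cells/well, dosed 24 h after seeding in 7-point series for 24 h at 37 C. FLuc luminescence read; normalized to DMSO and positive control (100%).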
# [6] = qHTS assay for small molecule agonists of the antioxidant response element (ARE) signaling pathway measured by Nrf2-dependant transcriptional activity (AID 720636; active = well fitted curve in the direction sought with a large enough effect in the repeat runs; an effect the other way counts as inactive or inconclusive;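 also: HepG2 cells with an ARE-driven luciferase reporter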); conditions: ARE-luc HepG2, Nrf2 luciferase reporter, 16 h; series mostly up to 92.4 µM
# Outline: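 HepG2 ARE-luc reporter line, 1% dialyzed FBS; 6 hr attachment at 37 C, compound pinned in, 16 hr at 37 C/5% CO2; ONE-Glo, 30 min RT, luminescence read.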
# [7] = qHTS assay for small molecule antagonists of the retinoid-related orphan receptor gamma (ROR-gamma) signaling pathway - cell viability counter screen (AID 720652; active = well fitted curve in the direction sought with a large enough effect in the repeat runs; an effect the other way counts as inactive or inconclusive;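 also: compound exposure lasted 16 hr before ATP read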; also: potency is read from the fitted curve at half-maximal effect); conditions: RORgamma reporter cell line viability counter screen; series mostly up to 92.2 µM
# Outline: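 CHO cells carrying TET-inducible ROR and RORE-luciferase reporter, plated 5 hr, then dosed with compound plus doxycycline. After 16 hr at 37 C, viability read as intracellular ATP by CellTiter-Glo luminescence.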
# [8] = qHTS assay for small molecule agonists of the antioxidant response element (ARE) signaling pathway measured by Nrf2-dependant transcriptional activity - cell viability counter screen (AID 720653; active = well fitted curve in the direction sought with a large enough effect in the repeat runs; an effect the other way counts as inactive or inconclusive); conditions: ARE-bla HepG2 viability, CellTiter-Glo ATP luminescence, 16 h; max response: stronger effect = lower value
# Outline: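 Cytotoxicity counter screen: intracellular ATP quantified by CellTiter-Glo luminescence in the same ARE-bla HepG2 plates, after 16 h compound exposure and a 2 h beta-lactamase substrate step.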
# [9] = biological target: T1, Hexokinase-4 (Homo sapiens) + Glucokinase regulatory protein (Homo sapiens) (UniProt P35557+Q14397); experiment: qHTS assay for inhibitors of recombinant human GCK-GKRP interaction: Diaphorase-coupled assay (AID 743205); conditions: G6PDH/diaphorase resorufin fluorescence; series mostly up to 57.5 µM
# T1 sequence (P35557 whole entry, looked up): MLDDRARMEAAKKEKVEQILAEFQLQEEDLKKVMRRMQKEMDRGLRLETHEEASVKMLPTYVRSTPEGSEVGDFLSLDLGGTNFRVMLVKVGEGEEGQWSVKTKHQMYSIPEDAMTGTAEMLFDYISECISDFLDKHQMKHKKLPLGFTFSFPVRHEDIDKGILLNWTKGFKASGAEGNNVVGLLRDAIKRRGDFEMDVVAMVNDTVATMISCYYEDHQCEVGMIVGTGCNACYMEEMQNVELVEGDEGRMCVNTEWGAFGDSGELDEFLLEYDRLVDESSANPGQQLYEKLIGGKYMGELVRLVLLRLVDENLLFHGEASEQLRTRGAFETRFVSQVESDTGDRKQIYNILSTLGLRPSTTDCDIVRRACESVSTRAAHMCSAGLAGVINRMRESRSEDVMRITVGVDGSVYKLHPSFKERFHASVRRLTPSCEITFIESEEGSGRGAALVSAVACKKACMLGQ
# T1 sequence (Q14397 whole entry, looked up): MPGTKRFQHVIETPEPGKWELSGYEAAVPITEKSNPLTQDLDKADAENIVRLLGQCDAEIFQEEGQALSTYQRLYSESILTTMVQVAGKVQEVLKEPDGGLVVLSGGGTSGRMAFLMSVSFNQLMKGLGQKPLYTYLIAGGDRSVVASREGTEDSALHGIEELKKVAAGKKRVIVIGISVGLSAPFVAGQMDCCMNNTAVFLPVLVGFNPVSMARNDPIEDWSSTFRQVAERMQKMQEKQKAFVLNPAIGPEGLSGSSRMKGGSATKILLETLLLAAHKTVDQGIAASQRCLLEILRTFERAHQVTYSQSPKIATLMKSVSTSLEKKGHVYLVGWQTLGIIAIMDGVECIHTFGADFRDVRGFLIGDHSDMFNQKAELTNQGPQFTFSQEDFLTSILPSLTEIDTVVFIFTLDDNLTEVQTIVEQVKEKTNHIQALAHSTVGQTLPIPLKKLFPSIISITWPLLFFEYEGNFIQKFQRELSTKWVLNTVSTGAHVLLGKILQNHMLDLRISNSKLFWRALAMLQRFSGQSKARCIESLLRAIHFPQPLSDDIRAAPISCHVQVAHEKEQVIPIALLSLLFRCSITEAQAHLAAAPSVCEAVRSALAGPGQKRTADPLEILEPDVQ
# Outline: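 Compounds pre-incubated 20 min with substrate, then 10 nM GST-GCK with 10 nM FLAG-GKRP added. GCK activity coupled via G6PDH and diaphorase to resorufin (5 mM glucose, 0.4 mM ATP, 0.15 mM NADP+, pH 7.6), read kinetically over 30 minutes at Ex 525/Em 590 nm.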
# [10] = biological target: T1, Hexokinase-4 (Homo sapiens) + Glucokinase regulatory protein (Homo sapiens); experiment: qHTS assay for inhibitors of recombinant human GCK-GKRP interaction: ADP-Glo assay (AID 743206); conditions: ADP-Glo luminescence, 60 min; series mostly up to 76.9 µM
# Outline: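 GST-GCK and FLAG-GKRP (15 nM each in the dispensed mix, with 2 uM S6P) react with 0.4 mM ATP and 5 mM glucose (final) in Hepes pH 7.6 for 60 min at room temperature. ADP is measured by ADP-Glo luminescence.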
# [11] = biological target: T1, Hexokinase-4 (Homo sapiens) + Glucokinase regulatory protein (Homo sapiens); experiment: qHTS assay for inhibitors of recombinant human GCK-GKRP interaction: HTRF assay (AID 743207); conditions: recombinant GCK-GKRP HTRF binding, 60 min, with sorbitol-6-phosphate; series mostly up to 57.5 µM
# Outline: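 HTRF binding of 5 nM GST-GCK and 5 nM FLAG-GKRP with 2 uM S6P in pH 7.1 Hepes buffer (MgCl2, KCl, DTT, Tween 20, BSA). Anti-FLAG XL665 and anti-GST donor added, 60 min at room temperature; 665/615 nm read, normalized to with- and without-GCK controls.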
# [12] = qHTS Assay for Identifying Gametocytocidal Compounds (AID 743244); also: potency is read from the fitted curve at half-maximal effect;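 as to max response: actives lower the fluorescent signal which means gametocytes are killed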; conditions: P. falciparum 3D7 stage III-V gametocytes, alamarBlue, 72 h; max response: stronger effect = lower value
# Outline: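 Using 20,000 stage III–V 3D7 gametocytes per well, compounds were incubated 72 h under 37 °C/5% CO2. Viability was then assessed by 24 h alamarBlue reduction, measured fluorometrically at 525/598 nm.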
# [13] = qHTS assay for cell viability of HEK293 cells (AID 743288); conditions: ATP luminescence (CellTiter-Glo), 18 h; max response: stronger effect = lower value; also: nearly all actives have a fitted effect of over 50% in size; also: potency is read from the fitted curve at half-maximal effect
# Outline: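 Parental HEK293 cells, 2,000 per well, preincubated at least 5 h at 37 C, then exposed to compounds in DMSO for 18 h at 37 C. Viability by CellTiter-Glo ATP luminescence after 30 min at room temperature.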
# [14] = qHTS assay for cell viability of the p53RE-bla HCT-116 cell line (AID 743292); conditions: p53RE-bla HCT-116 viability, ATP luminescence, 16 h; series mostly up to 95 µM; also: nearly all actives have a fitted effect of over 55% in size
# Outline: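 Luminescent ATP quantitation (CellTiter-Glo) served as the viability read-out; reagent was added after 16 h compound exposure at 37 C and read after 30 min at room temperature. Cells: p53RE-bla HCT-116, 4,000 per well.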
# [15] = biological target: Arylsulfatase A (Homo sapiens) (UniProt P15289); experiment: qHTS screen for enhancers of Arylsulfatase A (ASA1): LOPAC Validation Assay (AID 720538); conditions: ASA enzyme activity, LOPAC qHTS enhancer assay; series mostly up to 57.5 µM
# Arylsulfatase A (Homo sapiens), sequence (P15289 whole entry, looked up): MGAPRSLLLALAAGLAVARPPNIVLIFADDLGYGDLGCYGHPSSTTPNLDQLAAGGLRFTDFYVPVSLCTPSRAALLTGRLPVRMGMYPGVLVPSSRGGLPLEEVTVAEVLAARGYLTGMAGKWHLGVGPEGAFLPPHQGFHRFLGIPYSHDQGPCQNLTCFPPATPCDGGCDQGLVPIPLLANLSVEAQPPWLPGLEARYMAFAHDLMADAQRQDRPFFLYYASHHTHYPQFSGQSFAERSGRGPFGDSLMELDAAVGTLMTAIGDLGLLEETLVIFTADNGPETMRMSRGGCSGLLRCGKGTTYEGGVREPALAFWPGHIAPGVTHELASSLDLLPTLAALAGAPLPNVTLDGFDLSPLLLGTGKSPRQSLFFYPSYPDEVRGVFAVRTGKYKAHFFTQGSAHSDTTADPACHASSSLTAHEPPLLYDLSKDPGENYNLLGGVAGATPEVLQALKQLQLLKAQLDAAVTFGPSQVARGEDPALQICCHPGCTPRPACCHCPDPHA
# Outline: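 SV40-transformed fibroblasts from an MLD patient (ASA-I179S) were treated with compound for 48 h at 37 C. They were then lysed with 0.5 mM pNCS substrate (final) for 14 h at room temperature and stopped with NaOH; signal read by fluorescence (Ex 525/Em 598 nm), with increase denoting enhanced activity.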
# [16] = biological target: Tyrosine-protein kinase Yes (Homo sapiens) (UniProt P07947); experiment: qHTS for small molecule inhibitors of Yes1 kinase: Primary Screen (AID 686947); conditions: Yes1 kinase biochemical qHTS inhibition; series mostly up to 76.9 µM; also: nearly all actives have a fitted effect of over 60% in size
# Tyrosine-protein kinase Yes (Homo sapiens), sequence (P07947 whole entry, looked up): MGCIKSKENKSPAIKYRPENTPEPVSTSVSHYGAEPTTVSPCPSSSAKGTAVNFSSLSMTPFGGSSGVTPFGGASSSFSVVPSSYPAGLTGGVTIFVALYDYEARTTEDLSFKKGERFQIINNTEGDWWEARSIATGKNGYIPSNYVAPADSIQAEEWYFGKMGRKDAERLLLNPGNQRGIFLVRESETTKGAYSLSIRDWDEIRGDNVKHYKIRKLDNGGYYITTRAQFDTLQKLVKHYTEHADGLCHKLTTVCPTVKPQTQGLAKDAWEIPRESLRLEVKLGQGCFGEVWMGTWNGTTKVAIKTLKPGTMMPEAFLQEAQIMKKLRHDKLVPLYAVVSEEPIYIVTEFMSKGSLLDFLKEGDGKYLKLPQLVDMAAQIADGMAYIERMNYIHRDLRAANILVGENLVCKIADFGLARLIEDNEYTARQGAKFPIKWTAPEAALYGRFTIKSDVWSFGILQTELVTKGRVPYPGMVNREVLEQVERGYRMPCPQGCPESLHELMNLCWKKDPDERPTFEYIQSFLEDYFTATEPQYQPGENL
# Outline: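 Yes1 (4 nM) preincubated 20 min with compound, then 60 min room-temperature reaction with 0.1 mM ATP and 0.3 mg/mL poly(E4Y) in pH 7.5 Tris, 10 mM MgCl2. ADP measured by ADP-Glo luminescence, normalised to enzyme/no-enzyme controls.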
# [17] = qHTS for small molecule inhibitors of Yes1 kinase: Counter Assay (AID 686950); conditions: series mostly up to 76.9 µM;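 also: no kinase present so only ADP-Glo detection of a fixed ADP amount is tested; luminescence from ADP-Glo reporting ADP in a fixed ATP and ADP mixture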
# Outline: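 Luminescence read-out from ADP-Glo quantifies a fixed ADP amount (0.02 mM ADP with 0.08 mM ATP) after 60 min at room temperature; signal is normalized between DMSO wells with ATP/ADP and with 0.1 mM ATP alone.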
# [18] = qHTS profiling for inhibitors of Plasmodium falciparum (3D7) proliferation (AID 743322);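 also: infected erythrocytes exposed to compound for 72 h before lysis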; conditions: P. falciparum 3D7 proliferation
# Outline: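 Erythrocytes infected with P. falciparum (0.3% parasitemia, 2.5% hematocrit) incubated with compounds 72 h at 37 C, 5% CO2. Lysis with saponin/Triton buffer containing SYBR Green I, overnight at room temperature in the dark; DNA fluorescence (485/535 nm) normalised to 0.29 uM artemisinin and DMSO.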
# [19] = qHTS profiling for inhibitors of Plasmodium falciparum (DD2) proliferation (AID 743323; call rule not given here); conditions: lower = more inhibition
# Outline: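 SYBR Green fluorescence (ex 485, em 535 nm) of lysed cultures gives parasite DNA content; wells normalized to artemisinin (0.29 uM) and DMSO controls. Infected red cells: 0.3% parasitemia, 2.5% hematocrit, 72 h, 37 C.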
# [20] = qHTS profiling for inhibitors of Plasmodium falciparum (HB3) proliferation (AID 743324); conditions: Plasmodium falciparum HB3 blood-stage proliferation
# Outline: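 P. falciparum HB3 grown in erythrocytes (0.3% parasitemia, 2.5% hematocrit final) with compound for 72 h at 37 C, 5% CO2. Parasite DNA detected by SYBR Green after saponin/triton lysis overnight; normalized to 0.29 uM artemisinin and DMSO.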
smiles,measurement,setting,value
NCCS(=O)(=O)O,max response,[1],5.59% (inactive)
same,Potency,[2],inactive
same,outcome,[3],inactive
same,outcome,[4],inactive
same,Potency,[5],inactive
same,outcome,[6],inactive
same,Potency,[7],inactive
same,max response,[8],5.47% (inactive)
same,Potency,[9],inactive
same,Potency,[10],inactive
same,Potency,[11],inactive
same,max response,[12],-8.78% (inactive) and 22.4% (inactive)
same,max response,[13],10.5% (inactive)
same,Potency,[14],inactive
O=C(Nc1ccc([N+](=O)[O-])cc1Cl)c1cc(Cl)ccc1O,max response,[1],-1.62% (inactive)
same,Potency,[15],inactive
same,outcome,[6],inactive
same,Potency,[9],inactive
same,Potency,[10],inactive
same,Potency,[11],inactive
same,Potency,[13],7.08 µM (active)
Clc1ccc(C(c2ccccc2Cl)C(Cl)Cl)cc1 (centres undefined),max response,[1],18.7% (inactive)
same,Potency,[2],33.5 µM (active)
same,Potency,[15],inactive
same,outcome,[3],inactive
same,outcome,[4],inactive
same,Potency,[5],inactive
same,outcome,[6],inactive
same,Potency,[7],59.6 µM (active)
same,max response,[8],-18.3% (inactive) and -6.45% (inactive)
same,Potency,[9],inactive
same,Potency,[10],inactive
same,Potency,[11],inactive
same,max response,[12],-1.64% (inactive) and 6.44% (inactive)
CC(COc1ccccc1)N(CCCl)Cc1ccccc1 (centres undefined),max response,[1],-4.85% (inactive) and -2.28% (inactive)
same,outcome,[6],inactive
same,Potency,[9],inactive
same,Potency,[10],inactive
same,Potency,[11],inactive
same,Potency,[13],35.5 µM (active)
same,Potency,[14],inactive
Nc1c2c(nc3ccccc13)CCCC2,max response,[1],-6.35% (inactive)
same,Potency,[2],inactive
same,Potency,[15],inactive
same,outcome,[3],inactive
same,outcome,[4],inactive
same,Potency,[5],inactive
same,outcome,[6],inactive
same,Potency,[7],inactive
same,max response,[8],-10.2% (inactive)
same,Potency,[9],inactive
same,Potency,[10],inactive
same,Potency,[11],inactive
same,Potency,[12],8.91 µM (active)
same,max response,[13],-20.1% (inactive)
same,Potency,[14],inactive
Cc1ccc(-c2cc(C(F)(F)F)nn2-c2ccc(S(N)(=O)=O)cc2)cc1,max response,[1],3.54% (inactive)
same,Potency,[16],inactive
same,outcome,[17],inactive
same,outcome,[6],inactive
same,max response,[8],-0.182% (inactive)
same,max response,[12],2.3% (inactive) and -2.23% (inactive)
same,max response,[13],-4.48% (inactive)
same,Potency,[14],inactive
same,remaining parasite growth % (stronger effect = lower value),[18]; at 28.7 µM (top of the series),17.6%
same,remaining parasite growth % (stronger effect = lower value),[18]; at 57.5 µM (top of the series),11.7%
same,"activity, percent of control",[19]; at 28.7 µM (top of the series),45.8%
same,"activity, percent of control",[19]; at 57.5 µM (top of the series),21.2%
same,"remaining proliferation (% of control), lower = more inhibition",[20]; at 28.7 µM (top of the series),12.9%
same,"remaining proliferation (% of control), lower = more inhibition",[20]; at 57.5 µM (top of the series),16%
Cc1cn([C@H]2C=C[C@@H](CO)O2)c(=O)[nH]c1=O,max response,[1],1.44% (inactive) and 1.55% (inactive) and -0.234% (inactive)
same,Potency,[2],inactive
same,outcome,[3],inactive
same,outcome,[4],inactive
same,Potency,[5],inactive
same,outcome,[6],inactive
same,Potency,[7],inactive
same,max response,[8],6.12% (inactive) and 3.59% (inactive) and -11.2% (inactive)
same,Potency,[9],inactive
same,Potency,[10],inactive
same,Potency,[11],inactive
same,max response,[12],12.3% (inactive) and 14% (inactive)
same,max response,[13],-5.34% (inactive) and -4.2% (inactive) and -3.76% (inactive)
same,Potency,[14],inactive
